According to PubChem BioAssay AID504332 (National Center for Advancing Translational Sciences (NCATS), 2011):
Among all 350,000 compounds or so, about 31,000 (8.9%) were called active. Roughly 15% stayed inconclusive and do not appear here. The entries come from a sample that favours actives as a whole. Where a call stands in place of a potency, no number is given. Values without a mark were called inactive. The call rests on the fitted dose curve; in most records, active means well fitted inhibition curve with a large enough effect; inconclusive means small, poorly fitted or top-dose-only effect; inactive means no such curve, though single readings can be large or run the other way.

What follows are compounds tested against Histone-lysine N-methyltransferase EHMT2 (Homo sapiens) (UniProt Q96KQ7) (assay: qHTS Assay for Inhibitors of Histone Lysine Methyltransferase G9a). Conditions: G9a H3K9 monomethylation, AlphaScreen, 2 h; series mostly up to 59 µM.
Method in brief: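 Signal arises when biotinylated H3K9 peptide, once monomethylated, bridges streptavidin donor and antibody-captured acceptor beads. Enzyme at 20 nM was preincubated 15 min with test compounds; peptide 500 nM and SAM 20 uM then reacted for 2 h.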
Further: nearly all actives have a fitted effect of over 75% in size.
Potency means the concentration at half of the fitted maximal effect.

Histone-lysine N-methyltransferase EHMT2 (Homo sapiens), sequence (Q96KQ7 913-1193 limits assumed): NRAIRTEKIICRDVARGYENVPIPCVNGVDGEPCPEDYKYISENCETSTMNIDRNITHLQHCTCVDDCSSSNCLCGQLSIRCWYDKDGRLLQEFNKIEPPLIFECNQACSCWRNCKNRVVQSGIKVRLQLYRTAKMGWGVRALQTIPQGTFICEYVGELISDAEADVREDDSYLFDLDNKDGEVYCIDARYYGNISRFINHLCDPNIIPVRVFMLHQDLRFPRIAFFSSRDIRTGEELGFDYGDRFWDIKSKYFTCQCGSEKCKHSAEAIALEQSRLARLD

**Q.** How did the Potency turn out when `CCOc1ccc(-n2c(SCC(=O)NCc3ccccc3)nc3n[nH]c(C)c3c2=N)cc1` was run?
**A.** inactive

**Q.** Which Potency does the source give for `Cc1ccc(NC(=O)CCCn2c(=O)c3cccn3c3ccccc32)cc1Cl` here?
**A.** inactive

**Q.** `CN(C)c1cccc(C(=O)Nc2nc3ccc(S(=O)(=O)NC(C)(C)C)cc3s2)c1` was tested. Which Potency did it give?
**A.** inactive

**Q.** For `COc1cccc2sc(N(CCCN(C)C)C(=O)CCS(=O)(=O)c3ccccc3)nc12`, which Potency is on record?
**A.** 8.91 µM (active)

**Q.** For `Cc1nn2c(=O)cc(COC(=O)c3cccc(NC(=O)COc4ccccc4Cl)c3)nc2s1`, which Potency is on record?
**A.** inactive

**Q.** Which Potency does the source give for `COc1ccc(NC(=O)Nc2cccc3cccnc23)cc1` here?
**A.** inactive

**Q.** `O=C(NCCc1ccccc1)C(=O)NCC(c1ccco1)S(=O)(=O)c1ccccc1` (stereo not drawn) was tested. Which Potency did it give?
**A.** inactive

**Q.** With `Cc1ccc(S(=O)(=O)N2CCC(C(=O)OCC(=O)N3CC(=O)Nc4ccccc43)CC2)cc1` as the compound, how does the Potency read?
**A.** inactive

**Q.** With `COc1ccc(CNC(=O)COC(=O)c2ccc(C)c(S(=O)(=O)N3CCOCC3)c2)cc1OC` as the compound, how does the Potency read?
**A.** inactive

**Q.** `CSc1ccc(C2c3c(oc4ccccc4c3=O)C(=O)N2CCCN2CCOCC2)cc1` (stereo not drawn) was tested. Which Potency did it give?
**A.** inactive

**Q.** `CC(=O)NC(=S)NNC(=O)c1ccc(Br)cc1` was tested. Which Potency did it give?
**A.** 8.91 µM (active)

**Q.** Which Potency does the source give for `CCOC(=O)c1c(NC(C)=O)c2c3c(sc2n1Cc1c(C)cc(C)cc1C)CCCC3` here?
**A.** inactive

**Q.** `N#CC(C(=O)c1ccc(S(=O)(=O)N2CCCCCC2)cc1)c1nc2ccccc2[nH]1` (stereo not drawn) was tested. Which activity, negative = inhibition did it give?
**A.** 25.8% [at 102 µM]

**Q.** `NC(=S)c1ccc(C(N)=S)o1` was tested. Which Potency did it give?
**A.** 44.7 µM (active)

**Q.** Which Potency does the source give for `Nc1nc(SCC(=O)NNc2c(Cl)cc(Cl)cc2Cl)n[nH]1` here?
**A.** 10 µM (active)

**Q.** With `CCOc1ccc(Nc2nc(Cc3nnc(SCC(=O)NC4CCCC4)n3C)cs2)cc1` as the compound, how does the Potency read?
**A.** 28.2 µM (active)

**Q.** Which Potency does the source give for `CCOc1ccc(NC(=O)C(=O)NCCc2csc3nc(-c4ccccc4F)nn23)cc1` here?
**A.** inactive

**Q.** For `CN(C)S(=O)(=O)c1ccc(C(=O)NCC2(N3CCOCC3)CCCCC2)cc1`, which activity, negative = inhibition is on record?
**A.** 0.405% [at 2.33 µM]

**Q.** How did the Potency turn out when `O=C(O)c1n[nH]nc1-c1ccccc1` was run?
**A.** 3.55 µM (active)

**Q.** How did the Potency turn out when `CCCCN(C)c1ccc([N+](=O)[O-])cc1` was run?
**A.** inactive

**Q.** `N#Cc1ccc(C2=CC(=O)C[C@H](c3ccc(Cl)cc3)C2)cc1` was tested. Which activity, negative = inhibition did it give?
**A.** -28.8% [at 0.501 µM]

**Q.** How did the Potency turn out when `COc1ccc(C(=O)Nc2cc(C)ccc2NC(=O)COc2ccccc2)cc1` was run?
**A.** inactive

**Q.** How did the Potency turn out when `CCSc1ncc(Cl)c(C(=O)Nc2cc(C)ccc2C)n1` was run?
**A.** inactive

**Q.** With `Cc1nc2ccc(C(=O)N/N=C/c3ccc(O)cc3)cc2[nH]1` as the compound, how does the Potency read?
**A.** 79.4 µM (active)

**Q.** For `Oc1ccccc1-c1nc2ccc(Cl)cn2c1Nc1ccc2c(c1)OCCO2`, which Potency is on record?
**A.** inactive

**Q.** For `CCOc1cc(N2CCOCC2)c(OCC)cc1NC(=O)c1cc(C)nc2ccccc12`, which activity, negative = inhibition is on record?
**A.** -23.5% [at 102 µM]

**Q.** How did the Potency turn out when `CC(NS(=O)(=O)c1ccc(OCC(=O)N2CCCC2)cc1)c1ccccc1` (stereo not drawn) was run?
**A.** inactive

**Q.** Which Potency does the source give for `COc1cc2[nH]c(=O)n(Cc3ccc(C(=O)NCc4ccc(C)cc4)cc3)c(=O)c2cc1OC` here?
**A.** inactive

**Q.** `COc1ccccc1N=Cc1c(O)c2ccccc2oc1=O` was tested. Which Potency did it give?
**A.** inactive

**Q.** Which Potency does the source give for `CCOc1ccc(CNC(=O)c2cc(=O)[nH]c3ccc(S(=O)(=O)N4CCCCC4)cc23)cc1` here?
**A.** inactive

**Q.** With `Cc1cc(C(=O)NNC(=O)c2ccccc2O)c(C)o1` as the compound, how does the activity, negative = inhibition read?
**A.** 72.2% [at 12.7 µM]

**Q.** With `CCN(CC)S(=O)(=O)c1ccc(N2CCN(C)CC2)c(NC(=O)Nc2ccccc2F)c1` as the compound, how does the Potency read?
**A.** 39.8 µM (active)

**Q.** With `COCCCNC(=S)NC(=O)c1ccccc1` as the compound, how does the Potency read?
**A.** inactive

**Q.** With `O=C(NCC(c1ccco1)N1CCc2ccccc2C1)c1ccccc1Cl` (stereo not drawn) as the compound, how does the Potency read?
**A.** inactive

**Q.** How did the Potency turn out when `CN(C(=O)CN1C(=O)NC(C)(CCc2ccccc2)C1=O)c1ccccc1` (stereo not drawn) was run?
**A.** inactive

**Q.** With `CCOC(=O)N1CCN(C(=O)COc2ccc3oc4c(c3c2)CCCC4)CC1` as the compound, how does the activity, negative = inhibition read?
**A.** 14.4% [at 2.33 µM]

**Q.** With `COc1ccc(OC)c(S(=O)(=O)N2CCCC(C(=O)N3CCC(C(N)=O)CC3)C2)c1` (stereo not drawn) as the compound, how does the Potency read?
**A.** inactive

**Q.** With `CCCN(CCC)C(=S)Nc1cc(C(=O)OC)ccc1C(=O)OC` as the compound, how does the activity, negative = inhibition read?
**A.** 4.81% [at 102 µM]

**Q.** `COc1cccc(CNC(=O)CN2C(=O)CCc3cc(S(=O)(=O)N4CCOCC4)ccc32)c1` was tested. Which Potency did it give?
**A.** inactive

**Q.** For `CCOC(=O)N1CCN(Cc2nc3ccc([N+](=O)[O-])cc3c(=O)n2-c2cccc(OC)c2)CC1`, which Potency is on record?
**A.** 39.8 µM (active)

**Q.** `O=C(C1CCN(S(=O)(=O)c2cnc[nH]2)CC1)N1CCN(Cc2ccc3c(c2)OCO3)CC1` was tested. Which activity, negative = inhibition did it give?
**A.** -12% [at 12.7 µM]

**Q.** Which Potency does the source give for `Cc1cc(O)ccc1-c1cnc2ccccc2n1` here?
**A.** 14.1 µM (active)

**Q.** With `CCC(=O)N1CCc2cc(S(=O)(=O)NC(CC(C)C)C(=O)NCCc3cccc(C)c3)ccc21` (stereo not drawn) as the compound, how does the Potency read?
**A.** inactive

**Q.** With `CCc1ccc(OCC(=O)N(Cc2ccccc2)C2CCS(=O)(=O)C2)cc1` (stereo not drawn) as the compound, how does the Potency read?
**A.** inactive

**Q.** How did the activity, negative = inhibition turn out when `Cc1ccc(S(=O)(=O)N2[C@@H](c3cccc(Cl)c3)C(C(=O)O)=CC[C@H]2c2ccc(Cl)c(Cl)c2)cc1` was run?
**A.** 13.5% [at 2.33 µM]

**Q.** With `COc1ccccc1CC(=O)Nc1ccc([N+](=O)[O-])cc1OC` as the compound, how does the Potency read?
**A.** inactive

**Q.** `Cc1ccc(NC(=S)N(CCCN2CCC(C)CC2)Cc2ccco2)cc1` was tested. Which activity, negative = inhibition did it give?
**A.** -33.9% [at 102 µM]

**Q.** For `CC(Oc1ccccc1)C(=O)Nc1oc(-c2ccco2)c(-c2ccco2)c1C#N` (stereo not drawn), which Potency is on record?
**A.** 28.2 µM (active)

**Q.** `O=C(COc1ccc(Cl)cc1)NC(=S)Nc1ccccc1N1CCOCC1` was tested. Which activity, negative = inhibition did it give?
**A.** 1.64% [at 102 µM]

**Q.** For `FC(F)(F)c1nnc2sc(-c3ccco3)nn12`, which Potency is on record?
**A.** inactive

**Q.** For `Cc1ccc2nc(/C(C#N)=C\c3ccc(OC(=O)c4cccs4)cc3)[nH]c2c1`, which activity, negative = inhibition is on record?
**A.** 7.86% [at 102 µM]

**Q.** How did the Potency turn out when `Cc1nn(-c2ccc(F)cc2)c(-n2cccc2)c1C(=O)N1CCN(c2ccccc2)CC1` was run?
**A.** inactive

**Q.** Which Potency does the source give for `Cc1ccc(SCC(=O)Nc2ccc3oc(-c4ccccc4C)nc3c2)cc1` here?
**A.** inactive

**Q.** For `CC1CN(C(=S)Nc2ccc(Br)cc2Cl)CC(C)O1` (stereo not drawn), which Potency is on record?
**A.** inactive

**Q.** `Brc1ccc(C2=NCCC(c3ccccc3)O2)cc1` (stereo not drawn) was tested. Which Potency did it give?
**A.** inactive

**Q.** With `CC(C)c1ccccc1OCC(O)CN(CC(O)COc1cccc2ccccc12)C(C)C` (stereo not drawn) as the compound, how does the Potency read?
**A.** inactive

**Q.** How did the Potency turn out when `Nc1ncc(S(=O)(=O)Nc2ccc(OC(F)(F)F)cc2)cn1` was run?
**A.** inactive

**Q.** With `COc1ccc2oc(-c3ccc(C)c(NC(=O)c4sc5ccccc5c4Cl)c3)nc2c1` as the compound, how does the Potency read?
**A.** inactive

**Q.** With `Cc1cc(C)c(NC(=O)CCc2c(C)nc3c(c(C)nn3C(C)(C)C)c2C)c(C)c1` as the compound, how does the Potency read?
**A.** inactive

**Q.** For `CCOc1ccc(NC(=O)Cn2cc(C(=O)c3ccc(C)cc3)c(=O)c3cc4c(cc32)OCCO4)cc1`, which Potency is on record?
**A.** inactive

**Q.** Which activity, negative = inhibition does the source give for `Cc1ccccc1Nc1nc(N)nc(COC(=O)CCC(=O)c2ccc(F)cc2)n1` here?
**A.** -37.6% [at 102 µM]

**Q.** For `COc1cc(Cl)c(S(=O)(=O)n2cnc(C)c2)cc1Cl`, which Potency is on record?
**A.** inactive

**Q.** With `CC(C)C(NC(=O)c1c(F)cccc1F)C(=O)NCc1ccncc1` (stereo not drawn) as the compound, how does the Potency read?
**A.** inactive
